Measurements: PubChem BioAssay (NCATS)
Inconclusive results are not listed. The source made the active and inactive calls. Calls follow the shape of the full dose curve.

Columns and labels:
[1] = Primary qHTS for inhibitors of SARS-S pseudo-typed particle cell entry (AID 1479145); also: nearly all actives have a fitted effect of over 45% in size
[2] = Primary qHTS for Huh7 cytotoxicity: counterscreen for inhibitors of MERS-S pseudotyped particle cell entry (AID 1479147)
[3] = Primary qHTS for inhibitors of MERS-S pseudo-typed particle cell entry (AID 1479149); also: nearly all actives have a fitted effect of over 60% in size
[4] = Primary qHTS for Vero E6 cytotoxicity: counterscreen for inhibitors of SARS-S pseudo-typed particle cell entry (AID 1479150)

Measured: Potency

NS(=O)(=O)c1cc2c(cc1Cl)NC(CSCc1ccccc1)=NS2(=O)=O
inactive: all assays above

CO[C@]1(NC(=O)CSC(F)F)C(=O)N2C(C(=O)O)=C(CSc3nnnn3CCO)CO[C@H]21
inactive: all assays above

COc1ccccc1N1CCN(CCCNc2cc(=O)n(C)c(=O)n2C)CC1
inactive: all assays above

O=C1OC2(c3ccc(O)cc3Oc3cc(O)ccc32)c2ccccc21
inactive: all assays above

C=Cc1c(C)c2cc3[nH]c(cc4nc(cc5nc(cc1[nH]2)C(C)=C5CCC(=O)O)C(CCC(=O)O)=C4C)c(C)c3C=C
inactive: all assays above

CC(=O)N(CC(=O)N(C)C)c1ccccc1
inactive: all assays above

CNC1CCCN(c2c(F)cc3c(=O)c(C(=O)O)cn(C4CC4)c3c2OC)C1 (configuration not stated)
inactive: all assays above

CC(=O)OCC(=O)[C@@]1(O)CC[C@H]2[C@@H]3CCC4=CC(=O)C=C[C@]4(C)[C@H]3[C@@H](O)C[C@@]21C
inactive: all assays above

c1ccc2[nH]c(-c3cscn3)nc2c1
inactive: all assays above

CC(C)Cc1ccc(C(C)C(=O)OCc2ccccn2)cc1 (configuration not stated)
inactive: all assays above

CC(C)C[C@@H](N)C(=O)O
inactive: all assays above

NCCc1ccc(O)c(O)c1
inactive: all assays above

CC(=O)O[C@H]1C[C@@H]2CC[C@@H]3[C@H](CC[C@@]4(C)[C@H]3C[C@H]([N+]3(C)CCCCC3)[C@@H]4OC(C)=O)[C@@]2(C)C[C@@H]1N1CCCCC1
inactive: all assays above

Cc1ccc(Nc2c(F)cccc2Cl)c(CC(=O)O)c1
inactive: all assays above

CCOC(=O)c1ccc(C#Cc2ccc3c(c2)C(C)(C)CCS3)nc1
inactive: all assays above

CC(C)C(=O)OCc1cccc(OC(=O)[C@@H]2N3C(=O)[C@@H](NC(=O)Cc4ccccc4)[C@H]3SC2(C)C)c1
inactive: all assays above

CN(C)[C@@H]1C(=O)C(C(=O)NCN2CCCC2)=C(O)[C@@]2(O)C(=O)C3=C(O)c4c(O)cccc4[C@@](C)(O)C3C[C@@H]12 (some centres not stated)
inactive: all assays above

O=C(O)C(=O)Nc1cccc(-c2nn[nH]n2)c1
inactive: all assays above

CCCNC(C)(C)COC(=O)c1ccccc1
inactive: all assays above

CC(C)=CCOc1ccc(/C=C/C(=O)c2ccc(OCC=C(C)C)cc2OCC(=O)O)cc1
inactive: all assays above

Oc1cc(O)c2c(c1)O[C@H](c1ccc(O)c(O)c1)[C@H](O)C2
inactive: all assays above

CC1(C)[C@@H](OC(=O)CCC(=O)O)CC[C@]2(C)[C@H]3C(=O)C=C4[C@@H]5C[C@@](C)(C(=O)O)CC[C@]5(C)CC[C@@]4(C)[C@]3(C)CC[C@@H]12
inactive: all assays above

Cc1cccc(N(C)C(=S)Oc2ccc3c(c2)C2CCC3C2)c1 (configuration not stated)
inactive: all assays above

Cc1ccc(C(C)OC(=O)C2(C)CCC(C(=O)O)C2(C)C)cc1 (configuration not stated)
inactive: all assays above

FC(F)(F)C(Cl)Br (configuration not stated)
inactive: all assays above

C[C@@H](O)[C@H](N)C(=O)O
inactive: all assays above

Cc1cc(O)c(C(C)C)cc1Cl
inactive: all assays above

O=C(O)/C=C/c1ccc(Cn2ccnc2)cc1
inactive: all assays above

CCN(CC)CC(=O)Nc1c(C)cccc1C
inactive: all assays above

Cc1cccc(C)c1NC(=O)C(C)N (configuration not stated)
inactive: all assays above

O=C(O)CCC(=O)OC[C@@H](NC(=O)C(Cl)Cl)[C@H](O)c1ccc([N+](=O)[O-])cc1
inactive: all assays above

C#C[C@]1(O)CC[C@H]2[C@@H]3CCc4cc(OC)ccc4[C@H]3CC[C@@]21C
inactive: all assays above

CCCOc1ccc(C(=O)OCCN(CC)CC)cc1N
inactive: all assays above
